This passage reports inhibition results from PubChem BioAssay AID2315 (National Center for Advancing Translational Sciences (NCATS), 2010).

The campaign covered roughly 290,000 compounds. About 27,000 (9.3%) were called active. This is one part of a sample in which actives are shown more often than they occur. Rule as the data show it: active = inhibition mostly above about 28% (no sharp cut-off); inactive = mostly below about 43%.

This test is described as follows: A qHTS for Small Molecule Inhibitors of Shiga Toxin. Also: 0% is about no effect. The conditions noted are these: Vero cells, Shiga toxin protein synthesis inhibition reporter; at 38.7 µM, hits give high values.
For the molecule `Oc1ccc(/C=N/Nc2nc(-c3ccccc3F)nc3ccccc23)c(O)c1`, the inhibition is 16% (inactive).
Consider `COC(=O)Cc1ccc(NC(=S)NCc2ccccc2)cc1`, for which the inhibition is -2.18% (inactive).
As for `CC(OC(=O)c1ccccc1OCc1ccc(Cl)cc1)C(N)=O` (stereo not drawn), the figure is -20.8% (inactive); as for `O=C(c1ccc(Cl)c(Cl)c1)N1CCCC1`, -12.2% (inactive).
In the case of `Cc1cc(NC(=O)[C@H](C)NC(=O)c2ccco2)ccc1Br`, the inhibition is 4.7% (inactive).
Next, `CCOC(=O)c1c(S(=O)(=O)NCC(=O)Nc2ccc(C)cc2)c(C)n(C)c1C`: -5.73% (inactive); `CC(=O)[C@@]12O[C@@H]1C[C@H]1[C@@H]3CC[C@H]4C[C@@H](O)CC[C@]4(C)[C@H]3CC[C@@]12C`: 33.3% (inactive).
Take `NC(=O)c1cc(S(=O)(=O)N2CCCC2)ccc1OCc1ccc(F)cc1`: the inhibition is -10.2% (inactive).
With `O=C1NC(c2ccccc2)Oc2ccccc21` (stereo not drawn), the inhibition was -5.27% (inactive).
Consider `CC(C)c1nc(-c2ccccn2)no1`, for which the inhibition was 46.2% (active).
`CC1Sc2ccc(S(=O)(=O)CCC(=O)NCc3ccccc3Cl)cc2NC1=O` (stereo not drawn): the inhibition is 11.4% (inactive).
With `CC(=O)c1cc(C#N)c(N2CC(C)OC(C)C2)nc1C` (stereo not drawn), the inhibition was -8.18% (inactive).
As to `CCC(C)(C)NC(=O)C(c1ccc(OC)cc1)N(C(=O)CCC(=O)Nc1cc(C)on1)c1ccc(OC)cc1OC` (stereo not drawn), the inhibition is 8.4% (inactive).
Next, `COC(=O)[C@H](Cc1ccccc1)NC(=O)[C@@H]1C[C@H]1[C@@H](NC(=O)OCc1ccccc1)c1ccccc1`: -13% (inactive).
Next, `O=C(NCCc1ccccc1)C(=O)NCC1OCCN1S(=O)(=O)c1cccs1` (stereo not drawn): 15.4% (inactive); `C#CCNc1ccc(C(=O)OCC)cc1`: 58.3% (active).
Next, `CCOc1ccc(CN2CCNC(=O)C2CC(=O)NCCCC2CCCC2)cc1` (stereo not drawn): 19% (active); `Cc1cc(C(=O)NNC(=S)NC(C)c2ccccc2)cs1` (stereo not drawn): 8.77% (inactive).
Turning to `O=C(NCCc1ccccc1)c1ccc2c(c1)N(Cc1ccccc1)CCS2`, the inhibition is 59.8% (active).
Next, `Cc1ccc(C)c(NC(=O)c2ccc(OC(=O)c3ccco3)cc2)c1`: 32.9% (inactive); `Nc1ccccc1SC(C[N+](=O)[O-])c1ccccc1` (stereo not drawn): 77.6% (active); `Cc1c(Br)c([N+](=O)[O-])nn1CC(=O)Nc1sc2c(c1C(=O)OC(C)C)CCC(C)C2` (stereo not drawn): -7.24% (inactive).
With `COc1ccc2[nH]cc(/C=C(/C#N)S(=O)(=O)c3ccccc3)c2c1`, the inhibition was -6.23% (inactive).
As for `Cc1cccc(OCC(=O)Nc2ccc(C(=O)O)cc2NC(=O)COc2cccc(C)c2)c1`, the figure is -5.8% (inactive); as for `COc1ccc(OC)c(C(O)c2nc3ccccc3n2C)c1` (stereo not drawn), -12.2% (inactive).
In the case of `COc1ccc(OC)c(C(=O)c2coc3ccc(OC)cc23)c1`, the inhibition was -7.11% (inactive).
As for `COc1ccc(C2CC(c3cccs3)=Nc3ccccc3S2)cc1OC` (stereo not drawn), the figure is 41.1% (active); as for `Cc1ccccc1CN1C(=O)c2ccccc2Sc2ccc(C(=O)NCCCN3CCOCC3)cc21`, -7.27% (inactive); as for `Cn1ncc2c(N3CCCCC3)nc(NCCCO)nc21`, 1.02% (inactive).
As for `CSc1ccccc1NC(=O)CN(C)CC(=O)Nc1cccc(Br)c1`, the figure is -0.946% (inactive); as for `COc1ccc(CNS(=O)(=O)c2ccc(-c3cnc(C4CC4)o3)cc2)cc1`, -4.74% (inactive); as for `Cn1c(=O)c2c(nc(N3CCCCCC3)n2CC(=O)c2ccc(Br)cc2)n(C)c1=O`, 2.71% (inactive).
In the case of `Cc1cccc(NC(=O)NC2(C)CCS(=O)(=O)C2)c1` (stereo not drawn), the inhibition is 11.8% (inactive).
As for `O=C(Cc1cccc2ccccc12)NCCC1=CCCCC1`, the figure is -13.5% (inactive); as for `COc1ccccc1CCCNC(=O)C1CCC(=O)N(CCN2CCOCC2)C1` (stereo not drawn), -25.5% (inactive).
In the case of `COc1cc(OC)c(NS(=O)(=O)c2cn(C)cn2)cc1Cl`, the inhibition is 11.1% (inactive).
Next, `Cc1cccc(NC(=S)NC23CN4CN(CN(C4)C2)C3)c1`: -10.3% (inactive); `CCOc1ccc(C2NC(=S)NC3=C2CCc2ccccc23)cc1` (stereo not drawn): 50.5% (active); `CCOc1c2ccc(C(=O)NCc3ccc(OC(F)(F)F)cc3)cc2nn1C`: 29% (inactive).
With `Cc1[nH]c(C)c(S(=O)(=O)N2CCN(c3cccc(C(F)(F)F)c3)CC2)c1C(=O)N1CCCC1`, the inhibition is -8.08% (inactive).
Turning to `Cc1ccc(S(=O)(=O)Nc2nc3ccccc3s2)cc1[N+](=O)[O-]`, the inhibition is -15.3% (inactive).
In the case of `COC(=O)c1ccc(COC(=O)c2cnc(Cl)c(Cl)c2)cc1`, the inhibition was 87.3% (active).
Consider `COc1cc(SC)ccc1C(=O)N(Cc1ccccc1)c1ccccc1`, for which the inhibition was -14.7% (inactive).
As for `Cc1ccc(NC(=O)CN2CCC(C(N)=O)CC2)cc1[N+](=O)[O-]`, the figure is 26% (inactive); as for `CN(Cc1ccccn1)Cc1nc(-c2ccc(Cl)cc2)no1`, 31.7% (inactive); as for `Cc1n[nH]c(=O)nc1N/N=C/c1cccs1`, 29.8% (active).
As for `CCOc1ncccc1C(=O)NCCc1ccc(OC)cc1`, the figure is -6.94% (inactive); as for `O=C(c1ccco1)N1CCN(C(=S)Nc2cc(F)cc(F)c2)CC1`, 35.8% (inactive); as for `Cc1cc(N/C=C\C(=O)c2ccc(Cl)c(Cl)c2)no1`, 59.9% (active).
Next, `O=C(/C(=C/c1cccc(Cl)c1)c1nc2ccccc2[nH]1)c1ccccc1`: 37.9% (inactive).
Regarding `Cn1cc(CNC(=O)c2ccc(OC3CCN(Cc4ccccn4)CC3)cc2)cn1`, the inhibition was 4.02% (inactive).
As for `O=C(NCCCn1ccnc1)/C(=C\c1ccccc1F)NC(=O)c1ccccc1`, the inhibition is -7.27% (inactive).
Turning to `O=C(Nc1cccc(Cl)c1)c1cc(S(=O)(=O)N2CCCCC2)c[nH]1`, the inhibition is -7.57% (inactive).
As for `COc1ccc2nc(C)cc(Nc3cccc(C(=O)O)c3)c2c1`, the inhibition is -3.88% (inactive).
As for `O=C(NC1CCCC1)C(=O)c1c[nH]c2ccccc12`, the figure is 60.6% (active); as for `CC(C)C(=O)NCC(c1cccs1)S(=O)(=O)c1ccc(F)cc1` (stereo not drawn), 2.44% (inactive).
As for `O=C(c1ccco1)N1CCN(C(=O)c2ccc(COc3ccc(F)cc3)o2)CC1`, the figure is 2.42% (inactive); as for `CN(CCc1ccccn1)C(=O)c1ccc(OC2CCN(CCc3ccccc3)CC2)cc1`, 24.5% (inactive).
